Source: PubChem
Compounds with a hit are over-represented: about 31% of the library has one in this group of screens.
CYP2C9 inhib: human CYP2C9 inhibition | P11712 | CYP2C9 Supersomes, luciferin-H conversion, luminescence | inhibition, % at 5 µM | hit rate 20% among 96,000 | AID 777;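 active means blocking of liver enzyme CYP2C9 beyond about 50% at 5 µM, limit read from the data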
CYP2C9 activ: increases human cytochrome P450 2C9 activity. hit rate 1.4% among 96,000. AID 1024. activation factor at 5 µM. P11712. recombinant CYP2C9, luciferin-H conversion, luminescence; hits give high values; factor 1 = untreated enzyme, 0 = blocked;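 active means activation factor of 2 or more for CYP2C9 at a 5 µM dose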;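 further: 0 = sulfaphenazole-blocked wells and 1 = vehicle-only wells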
CYP2C19 activ: activators of human cytochrome P450 2C19. P33261. recombinant CYP2C19, luciferin-H EGE luminescence; hits give high values; 0 = fully inhibited enzyme, 1 = untreated enzyme. activation factor at 5 µM. 96,000 tested, under 10 active. AID 1025;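 active means activation factor of at least 2 at 5 µM in the primary screen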;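 further: 0 = wells with 2.5 mM tranylcypromine and 1 = vehicle-only wells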
Target sequence (P33261 whole entry, looked up): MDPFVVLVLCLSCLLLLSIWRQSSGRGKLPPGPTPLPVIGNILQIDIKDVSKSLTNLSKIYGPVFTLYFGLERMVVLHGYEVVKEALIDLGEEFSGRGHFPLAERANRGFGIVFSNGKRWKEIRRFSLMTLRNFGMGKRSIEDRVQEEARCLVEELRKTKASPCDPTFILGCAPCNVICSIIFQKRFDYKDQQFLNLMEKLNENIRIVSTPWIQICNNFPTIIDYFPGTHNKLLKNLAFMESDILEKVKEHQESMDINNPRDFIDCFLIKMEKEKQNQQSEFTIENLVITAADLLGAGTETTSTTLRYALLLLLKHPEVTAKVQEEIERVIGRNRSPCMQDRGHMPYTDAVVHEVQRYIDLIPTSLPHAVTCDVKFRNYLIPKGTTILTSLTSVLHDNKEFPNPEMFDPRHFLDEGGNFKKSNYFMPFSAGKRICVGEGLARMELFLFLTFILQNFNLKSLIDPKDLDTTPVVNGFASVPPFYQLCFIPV
CYP2C19 inh: inhibitors of human CYP2C19 | inhibition, % at 5 µM | P33261 | hit rate 21% among 96,000 | CYP2C19 Supersomes, luciferin-H EGE luminescence, 30 min;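 active means CYP2C19 inhibition above a set limit at 5 µM in the primary screen, cut at about 50% in these data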;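 further: plate controls were negative control wells for no effect and 2.5 mM tranylcypromine positive control for full effect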
Active calls of the source: *.

SMILES	CYP2C9 inhib	CYP2C9 activ	CYP2C19 activ	CYP2C19 inh
O=C(CCn1c(=S)[nH]c2cc3c(cc2c1=O)OCO3)N1CCc2ccccc2C1	79*	0.2	0.1	91*
C=CCOc1c2ccc(C(=O)NCCc3ccc(C)cc3)cc2nn1C	20	0.8	0.9	13
Cc1cc(C(=O)Nc2ccccc2)oc1C	-7	1.1	0.8	24
COc1ccc2c(c1OC)C(=O)N1c3ccccc3C(=O)N(c3ccccc3)C21 (configuration not stated)	59*	0.4	0.8	16
O=C(CCn1nc(-c2ccccc2)c2ccccc2c1=O)N1CCN(c2ccccc2)CC1	85*	0.1	0.1	90*
O=c1ccsn1Cc1ccccc1	38	0.6	1.1	-7
CC(=O)Nc1nc2ccccc2n1Cc1ccccc1	5	1	0.7	27
Cc1nc(SCC(=O)Nc2c(C)n(C)n(-c3ccccc3)c2=O)nc(C)c1C	6	0.9	0.9	11
O=CNC1CCCc2c1[nH]c1ccc(Cl)cc21 (configuration not stated)	99*	0	0.4	65*
Cn1c(CN2CCCC2)nc2cc(NC(=O)c3ccco3)ccc21	-4	1	1.1	-14
O=C(c1cccc2c1-c1ccccc1/C2=N/O)N1CCCCC1	50	0.5	0.5	51*
Cc1nn2c(=O)cc(COC(=O)c3ccc(S(=O)(=O)N4CCCCC4)cc3)nc2s1	38	0.6	0.9	9
O=S(=O)(N/N=C/c1cn(Cc2ccccc2)c2ccccc12)c1ccccc1	87*	0.1	0.9	14
COC(=O)c1onc(C(=O)c2ccccc2)c1C(=O)OC	51*	0.5	0.4	62*
Cc1ccc(S(=O)(=O)Nc2cc(Cl)c(O)cc2C)cc1	-127	2.3*	0	98*
CCOCCCNC(=O)Cn1cc2c(n1)CCCCC2	1	1	0.6	35
O=C1OCCC1Sc1nc2ccccc2n1-c1ccccc1 (configuration not stated)	66*	0.3	0.3	69*
O=C(CC(SCc1ccco1)c1ccc(O)cc1)c1cccs1 (configuration not stated)	98*	0	0.2	79*
COc1ccccc1N1C(=O)CCC1(C#N)c1ccccc1 (configuration not stated)	4	1	1	3
Cc1cc(=O)n2nc(N3CCCC3C(=O)NCCCN3CCCCC3)sc2n1 (configuration not stated)	-19	1.2	1.2	-18
O=C(c1csc2ccccc12)n1cccn1	-6	1.1	0.9	6
O=C(Nc1ccccc1Cl)c1cccc(COc2cc(Cl)ccc2Cl)c1	-4	1	1	-2
CCn1c(=N)n(CC(=O)C23CC4CC(CC(C4)C2)C3)c2ccccc21	0	1	0.9	9
CCc1ccc(-c2cn(-c3nc(C)cc(C)n3)c(=N)o2)cc1	23	0.8	0.4	59*
O=C(CSc1cccc(C(F)(F)F)c1)N1CCN(S(=O)(=O)c2ccccc2)CC1	10	0.9	0.4	59*
SMILES	CYP2C9 inhib	CYP2C9 activ	CYP2C19 activ	CYP2C19 inh
Cc1cn2c(-c3ccc(Cl)cc3)nnc2s1	9	0.9	0.4	58*
O=C(COC(=O)c1ccccn1)Nc1cccc(Cl)c1Cl	22	0.8	0.2	84*
O=C(O)CCC(=O)N1CCN(c2cccc(Cl)c2)CC1	-24	1.2	0.9	6
COCCn1c(-c2cc(OC)c(OC)c(OC)c2)nc2oc3ccccc3c(=O)c2c1=O	-25	1.2	1.1	-15
COc1ccc(-n2nnnc2SCC(=O)N2CCCC2)cc1OC	-45	1.4	0.9	13
CCC(C)(C)n1nnnc1C(c1ccncc1)N1CCC(Cc2ccccc2)CC1 (configuration not stated)	91*	0.1	0.1	90*
Cc1ccc([N+](=O)[O-])cc1NC(=S)NC(=O)CC(C)(C)C	85*	0.2	0.7	27
CCOC(=O)N1CCC(Nc2c(NCCCN(CC)c3cccc(C)c3)c(=O)c2=O)CC1	2	1	0.9	13
Cc1cc2c(cc1C)N(C(=O)CSC1=NCCS1)C(C)(C)c1ssc(=S)c1-2	70*	0.3	0.2	78*
CC(=O)Nc1ccc(C(=O)N/N=C/c2ccccc2OC(=O)c2ccc(Cl)cc2)cc1	60*	0.4	0.6	40
CCOC(=O)N1CCN(C(=O)COc2ccc(S(=O)(=O)NCC(C)C)cc2C)CC1	62*	0.4	0.8	18
Cc1cc(C)c(C)c(OCCCCn2cnc3ccccc3c2=O)c1	-17	1.2	0.8	15
O=S(=O)(Nc1ccc2c(c1)oc1ccccc12)N1CCCC1	89*	0.1	0.5	47
O=C(NCc1cccs1)Nc1ccc2c(c1)OCO2	17	0.8	0.5	52*
Cc1ccc(Sc2nc(C)cc(C)c2S(C)(=O)=O)cc1	64*	0.4	0.5	47
CC(C)CCNC(=O)C1CCN(S(=O)(=O)c2ccc3c(c2)CCC(=O)N3)CC1	59*	0.4	0.8	16
CCn1c(-c2ccccc2)c(C(=O)O)c2ccccc21	-11	1.1	1.1	-6
C=CCn1c(O)c(C2=c3ccccc3=NC2=O)s/c1=N/c1nccs1	61*	0.4	0.9	9
CN1C(=O)c2ccccc2C(C(=O)O)C1c1cn(C)c2ccccc12 (configuration not stated)	17	0.8	0.8	15
CN(Cc1nc2ccccc2n1C)S(C)(=O)=O	-2	1	0.9	6
Cn1nnnc1SCC(=O)NC(=O)Cc1ccccc1	4	1	0.7	27
Cc1ccc(S(=O)(=O)CCC(=O)Nc2ccc3c(c2)OCO3)cc1	94*	0.1	1	1
CN(C(=O)CSc1nnc(Nc2ccccc2)s1)c1c(N)n(Cc2ccccc2)c(=O)[nH]c1=O	64*	0.4	0.7	26
Cc1cc(NCCN2CCOCC2)n2nc(C)c(-c3ccccc3)c2n1	-22	1.2	1.1	-9
Nc1nc(NC(=O)c2cccnc2)nn1-c1ccccc1	3	1	0.9	13
SMILES	CYP2C9 inhib	CYP2C9 activ	CYP2C19 activ	CYP2C19 inh
c1ccc(C(Cc2nc(-c3cccnc3)no2)c2ccccc2)cc1	53*	0.5	0	97*
CCc1[nH]nc2c1C(C(C)C)C(C#N)=C(N)O2 (configuration not stated)	32	0.7	0.3	75*
O=C(NCC1CCCO1)C1CC(=O)N(C2CCCC2)C1 (configuration not stated)	0	1	0.9	8
CC(C)NC(=O)c1ccc(-c2ccc(Cl)c(C(F)(F)F)c2)o1	-5	1	1	3
O=C(Nc1cccnc1)c1cccc(NC(=O)c2ccco2)c1	-42	1.4	1	3
Cc1cc(Cl)ccc1OCC(=O)NC1CCCC1	67*	0.3	0	98*
COc1cc(C(=O)OCC(=O)NCc2ccco2)cc(OC)c1OC	4	1	0.6	40
Cc1ccc2nc3c(nc2c1)-c1ccccc1C3=O	4	1	1.1	-7
COc1ccc(CNC(=O)CN(CC2CCCO2)C(=O)CNS(=O)(=O)c2ccc(F)cc2)cc1 (configuration not stated)	38	0.6	0.6	42
CCCCCCn1c(C(C)O)nc2ccccc21 (configuration not stated)	-6	1.1	0.7	34
O=C(Cn1nnc2ccccc21)NC1CCCCC1	-1	1	0.5	55*
